Rows were chosen to be rich in hits. Some 3.2% of all compounds tested hit in one or more screens of this group.
Sm TGR block: qHTS Assay for the Inhibitors of Schistosoma Mansoni Peroxiredoxins; Schistosoma mansoni thioredoxin glutathione reductase (TGR), Q962Y6; purified TGR, DTNB reduction, TNB absorbance 405 nm; Potency, µM (titrated, usually from 114 µM), without a hit: at the top dose activity change, negative = inhibition, most hits filed as inhibitors; 3% of 360,000 active; AID 485364, 2010; note: nearly all actives have a fitted effect of over 60% in size
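TGR 20 nM + NADPH 100 uM (dispensed conc.), cpd preinc 15 min RT; start with NADPH (500 uM addition) then DTNB (15 mM addition). Kinetic TNB absorbance, 405 nm filter. Four-parameter Hill fit across titration.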
LmPK inhibitor: qHTS Assay for Inhibitors of Leishmania Mexicana Pyruvate Kinase (LmPK); Q27686; purified LmPK, Kinase-Glo ATP luminescence, 1 h; Potency, µM (series often up to 57.5 µM), without a hit: at the highest dose activity change, negative = inhibition, actives largely listed as inhibitors; 0.37% of 290,000 active
Target sequence (Q27686 whole entry, looked up): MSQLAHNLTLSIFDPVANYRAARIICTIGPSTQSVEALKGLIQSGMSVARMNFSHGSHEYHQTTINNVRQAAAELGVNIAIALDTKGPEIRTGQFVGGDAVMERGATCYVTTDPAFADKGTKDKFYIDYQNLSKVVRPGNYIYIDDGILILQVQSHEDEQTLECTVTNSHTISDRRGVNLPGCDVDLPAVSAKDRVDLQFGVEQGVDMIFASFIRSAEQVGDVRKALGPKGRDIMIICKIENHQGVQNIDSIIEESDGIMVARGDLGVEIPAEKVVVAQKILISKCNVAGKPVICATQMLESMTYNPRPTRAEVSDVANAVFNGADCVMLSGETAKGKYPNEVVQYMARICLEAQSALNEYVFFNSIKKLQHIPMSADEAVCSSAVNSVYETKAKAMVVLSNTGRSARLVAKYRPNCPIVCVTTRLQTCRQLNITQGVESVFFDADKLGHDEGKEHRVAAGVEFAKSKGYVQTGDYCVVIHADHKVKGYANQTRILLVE
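0.1 nM LmPK, 0.5 mM PEP, 0.1 mM ADP; 50 mM imidazole pH 7.2, 7 mM MgCl2, 50 mM KCl; 1 h RT. Kinase-Glo luminescence readout, normalized to no-enzyme (full inhibition) and uninhibited wells.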
AMA1 RON2 block: qHTS for Inhibitors of AMA1-RON; Towards Development of Antimalarial Drug Lead: Primary Screen; AlphaScreen AMA1-biotinylated RON2 peptide binding; Potency, µM (doses to about 58.2 µM), for inactives: at the top dose activity change, negative = inhibition, hits mostly inhibitors; 0.2% of 360,000 active;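 note: 0% = vehicle wells and -100% = peptide control; nearly all actives have a fitted effect of over 45% in size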
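AMA1 (3D7) with his tag at 25 nM final met compounds first, then biotinylated RON2 peptide at 25 nM; detection used donor plus acceptor beads, 10 µg/mL apiece, read by AlphaScreen after 30 min at room temperature.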
Tb PYK inh: qHTS of Trypanosoma Brucei Inhibitors; TbPYK enzyme, Kinase-Glo Plus ATP luminescence, 45 min; Potency, µM (titrated, usually from 76.8 µM), for the others: top-dose activity, negative = inhibition, actives largely listed as inhibitors; 0.12% of 410,000 active; AID 624173, 2012; note: nearly all actives have a fitted effect of over 50% in size
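Readout: single end-point luminescence (Kinase-Glo Plus, 10 min). Reaction conditions were TbPYK/substrate plus 130 uM ADP, 45 min at RT, pH 7.2 TEA buffer. No-enzyme wells served as controls, and data were normalized before concentration-response fitting.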
RE007 growth inh: qHTS Assay for Inhibitors of the HIV-1 protein Vpr; Potency, µM (top dose mostly 92.2 µM), inactives show top-dose activity change, negative = less growth, most hits filed as inhibitors; S. pombe RE007 Vpr strain, BacTiter-Glo ATP luminescence, 24 h; 0.21% of 360,000 active; active = well fitted falling curve with a large enough effect; inconclusive = small, poorly fitted or top-dose-only effect; inactive = no such curve, though single readings can be large or run the other way; note: nearly all actives have a fitted effect of over 50% in size
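Fission yeast RE007 carrying one integrated HIV-1 vpr copy, seeded at OD 0.01 in PMG+AL medium with 23 nL pinned compound. Grown 24 h at 30 degrees; viability read by BacTiter-Glo luminescence after 5 min.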
The depositor's hits bear a star; u = inconclusive; x = no result shown; [ ] = remark or other dose. Unless noted, calls come from the whole dose curve; as a rule, active = well fitted curve in the direction sought with a large enough effect; inconclusive = small, poorly fitted or top-dose-only effect, or another doubt; inactive = no such curve, though single readings can be large; an effect the other way counts as inactive or inconclusive. Unless noted, % is set by controls: 0 for no effect and ±100 for the full control effect; potency is the fitted concentration of half-maximal effect.

SMILES	Sm TGR block	LmPK inhibitor	AMA1 RON2 block	Tb PYK inh	RE007 growth inh
Cc1cc(NC(c2ccc(Cl)cc2)c2ccc3cccnc3c2O)no1 (stereo not drawn)	13µM*	0%	-30%	-7%	u
CCOc1ccc(/C=N/Nc2ccccc2)cc1	25µM*	3%	-8%	-1%	x
O=C(CSc1ccccn1)Nc1nc2ccccc2s1	-8%	3%	-1%	-7%	-24%
Cc1ccccc1-c1nc(CS(=O)(=O)CC(=O)NC2CCCC2)c(C)o1	40µM*	2%	5%	-1%	6%
O=C(O)c1ccccc1SC1CC(=O)N(c2ccccc2)C1=O (stereo not drawn)	14µM*	-3%	-4%	1%	10µM*
CCn1c2ccccc2c2cc(NC(=O)CSc3nnc(C4CC4)n3Cc3ccco3)ccc21	7.9µM*	-4%	-6%	-10%	4%
COC(=O)c1cccc(Nc2c(-c3ccc(OC)cc3)nc3nc[nH]n23)c1	0%	x	x	-2%	x
COc1ccc(N(C(=O)/C=C\C(=O)Nc2ccc(Cl)cc2)C(C(=O)NCc2ccco2)c2ccc(C)cc2)cc1 (stereo not drawn)	7.9µM*	x	x	-6%	x
O=C(CCl)Nc1nccs1	3.2µM*	7%	-3%	1%	36%
COC(=O)c1cccc(Cn2c(Cl)c(/C=N/NC(=O)c3ccco3)sc2=O)c1	35µM*	-3%	12%	3%	-12%
Cc1c(CCOC(=O)c2ccc(N3CCOCC3)c([N+](=O)[O-])c2)sc[n+]1CC#N	0.89µM*	6%	36%	1%	73%
CCN(c1ccccc1)S(=O)(=O)c1ccc(NC(=O)c2cc(=O)c3ccc(C)c(C)c3o2)cc1	0%	x	x	-1%	x
COc1ccc([C@]23Cc4ccccc4C(O2)C2=C(CC(C)(C)CC2=O)O3)cc1	u	-3%[11.5 µM]	x	x	x
CCCS(=O)(=O)c1nc(S(=O)(=O)c2ccc(C)cc2)c(N2CCc3ccccc3C2)s1	25µM*	6%	-2%[11.6 µM]	-22%	-5%
O/C=c1\ccc2cccc3nc(C(F)(F)F)nc1c23	3.2µM*	9%	u	5%	-11%
O=C(Nc1ccc(Cl)cn1)c1ccccc1F	-1%	22µM*	4%	-7%	-8%
CCN(CC)C(=O)Cn1c(=O)n(-c2ccc(Cl)cc2)c(=O)c2c3c(sc21)CCCCC3	-2%	x	x	-1%	x
CCc1nnc(NC(=O)CSc2nccn2Cc2ccc(Cl)cc2)s1	-16%	x	x	-14%	x
Cc1ccc(-c2nc3n(n2)Cc2ccccc2-3)cc1	-4%	7.9µM*	-3%	-21%	u
O=C(COc1ccc2ccccc2c1)Nc1nccs1	21%	-27%	17%	-3%	u
CCCOc1ccc(Nc2cc(C)nc(C)n2)cc1	4%	x	x	0%	x
CCCOc1ccc(N2C(=O)CC(NCc3ccc(S(N)(=O)=O)cc3)C2=O)cc1 (stereo not drawn)	3%	11%	4%	2%	-3%
CCOC(=O)C1CCN(C(=O)c2nn(-c3ccc(C)cc3)c(=O)n(C)c2=O)CC1	1%	x	x	1%	x
CN(C)CCN(C(=O)c1ccc(N2C(=O)CCC2=O)cc1)c1nc2cc3c(cc2s1)OCO3	20µM*	-2%[11.5 µM]	-7%	-16%	-11%
CCn1cc(S(=O)(=O)c2ccc(C)cc2C)c(=O)c2cc(F)c(N3CCCC3)cc21	-7%	x	x	-5%	x
